This is a sample that favours compounds with a hit; in the whole collection about 0.65% have one here.
SARS PLP yeast – inhibitors of SARS-CoV papain-like protease in yeast; AID 485353; hit rate 0.19% among 330,000; Potency, µM (series often up to 32.9 µM), for inactives: at the highest dose activity, positive = growth rescue, actives largely listed as activators; S. cerevisiae expressing SARS-CoV PLpro, growth rescue; also: 0% is about no effect; nearly all actives have a fitted effect of over 55% in size
NS1 function inh – influenza NS1 inhibition. Potency, µM (doses to about 46.1 µM), without a hit: at the highest dose activity, positive = more growth. hit rate 0.4% among 270,000; also: actives are rising curves; nearly all actives have a fitted effect of over 50% in size
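S. cerevisiae expressing influenza A NS1, grown in glucose, washed, then diluted 1:100 into pH 6.0 -URA galactose medium with 23 nl compound. Growth recovery read as OD600; NS1-free strain serves as control.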
AMA1-RON2 inh – inhibitors of Plasmodium falciparum AMA1-RON2 interaction; AlphaScreen AMA1-biotinylated RON2 peptide binding; Potency, µM (doses to about 58.2 µM), for the others: top-dose activity change, negative = inhibition, hits mostly inhibitors; hit rate 0.2% among 360,000; active = well fitted inhibition curve with a large enough effect; inconclusive = small, poorly fitted or top-dose-only effect; inactive = no such curve, though single readings can be large or run the other way;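 also: 0% = vehicle wells and -100% = peptide control; nearly all actives have a fitted effect of over 45% in size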
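AMA1 (3D7) with his tag at 25 nM final met compounds first, then biotinylated RON2 peptide at 25 nM; detection used donor plus acceptor beads, 10 µg/mL apiece, read by AlphaScreen after 30 min at room temperature.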
* = called active by the depositor; u = inconclusive; x = no result given; [ ] = remark or other dose. Unless noted, calls follow the shape of the full dose curve. Potency is read from the fitted curve at half-maximal effect.

SMILES	SARS PLP yeast	NS1 function inh	AMA1-RON2 inh
O=C(N=c1nc2ccccn2s1)c1ccccc1	-1%	11µM*	0%
CC(=O)Oc1cccc2c1C(=O)C1CC=CC(OC(C)=O)C1C2=O (configuration not stated)	x	x	32µM*
CCOc1ccc2c(c1)-c1c(ssc1=S)C(C)(C)N2	-28%	6%	19µM*
O=C1c2ccccc2-c2onc3c(N4CCN(CCO)CC4)cc(N4CCN(C(=O)c5ccco5)CC4)c1c23	-4%	4%	14µM*
CCOC(=O)C1CCN(S(=O)(=O)c2c[nH]c(=O)[nH]c2=O)CC1	0%	x	-3%
Cc1ccc(C(=O)NCC(=O)OC(C)C(=O)Nc2ccc(N(C)C)cc2)s1 (configuration not stated)	2%	x	0%
CCOc1ccc(NCc2nc3ccccc3n2CCOc2ccccc2)cc1	-84%	18%	14µM*
CCOC(=O)/C=C1/N(C)c2ccccc2C1(C)C	-5%	-8%	8%
Cc1cc(OCCSc2nnc(-c3cccs3)n2C)ccc1Cl	-5%	-169%	40%
Cc1ccccc1-n1c(O)cc(=O)[nH]c1=S	-2%	5%	0%
CCCCN(C(=O)c1cccc(S(=O)(=O)N(CC)c2ccccc2)c1)c1c(N)n(CC(C)C)c(=O)[nH]c1=O	x	x	13%
CC(=O)c1ccc(S(=O)(=O)N2CCCC(N(C)CCc3ccccn3)C2)cc1 (configuration not stated)	1%	4%	0%
COc1ccccc1N(C)c1cc2c(c3c1ccn3C)C1CCC2C1 (configuration not stated)	x	x	13µM*
O=C(COC(=O)c1ccccc1Cl)NC1CCCCCC1	-7%	x	3%
NC(=[SH+])N=N/C=C1/C=CC=CN1.O=S(=O)(O)O.[Fe]	x	5%	x
Cc1ccc(S(=O)(=O)NCC(=O)N(c2ccccc2)C(C(=O)NCc2ccccc2)c2ccco2)cc1 (configuration not stated)	5%	-9%	-22%
CN1OC[C@@H]2CN(Cc3ccc(Cl)cc3)[C@H](c3ccc(N4CCCCC4)cc3)C[C@@H]21	x	x	16µM*
CN(CCc1ccccc1)c1cc2c(c3c1ccn3C)C1CCC2C1 (configuration not stated)	x	x	16µM*
O=C(Cn1ccc2cc(S(=O)(=O)N3CCCCC3)ccc21)NCc1ccccc1F	u	12%	-11%
COc1ccc(N2CCC(CNC(=S)Nc3cc(C)ccc3C)C2)cc1 (configuration not stated)	-2%	-61%	u
CS(=O)(=O)N(CC(=O)N1CCCCC1)Cc1ccccc1	1%	7%	44%
O=C(NNC(=O)c1cccc(Cl)c1)NNC(=O)c1cccc(Cl)c1	2%	x	2%
Cc1ccc(C(=O)N/N=C/C=C/c2ccccc2)cc1	-1%	0%	66%
CC(=O)c1cccc(NC(=O)c2c(-c3c(F)cccc3Cl)noc2C)c1	1%	x	-2%
COc1ccccc1CNc1ccc(N2CCCCC2)cc1	-15%	-8%	u
SMILES	SARS PLP yeast	NS1 function inh	AMA1-RON2 inh
CC1CCN(Cc2c(O)ccc3c2O/C(=C\c2ccco2)C3=O)CC1	-19%	8.9µM*	u
Cc1nn(-c2ccccc2)c2c1C(c1ccc(O)c(O)c1)N1C(=N2)C(Nc2ccccc2)=Nc2ccccc21 (configuration not stated)	-11%	u	-2%
Cc1ccc(C)c(NC(=O)CN2C(=O)NC(C)(c3ccc4c(c3)OCCO4)C2=O)c1 (configuration not stated)	-4%	x	-1%
CCC(=O)NC(c1ccc(Cl)cc1Cl)c1ccc2cccnc2c1O (configuration not stated)	1%	-115%	8%
CCN1C(=O)C(CC(=O)Nc2ccc(OC)cc2)N(Cc2cccnc2)C1=S (configuration not stated)	0%	8%	12µM*
O=C(Nc1cccnc1)c1ccc(N2CCCC2)c([N+](=O)[O-])c1	1%	1%	-12%
CN(C)c1ccc(N=Nc2nccs2)cc1	x	x	11µM*
Cc1ccc(CNc2ccc3c(c2)OCO3)cc1	x	2.8µM*	u
COc1ccc(CNC(=O)CN(C(=O)CCC(=O)Nc2nccs2)c2ccccc2C)cc1	1%	4%	16%
O=S(=O)(c1ccc(Cl)cc1)N(Cc1ccccn1)Cc1ccccn1	1%	-6%	16%
COc1ccc(OC)c(NC(=O)c2oc3ccccc3c2NC(=O)C2CC2)c1	-3%	10%	14%
CCCCC[C@]12Cc3cc(OC)c(OC)cc3[C@H](O1)c1c(cc(C)oc1=O)O2	-1%[6.58 µM]	3%	x
CC(=O)NC(c1ccc(Cl)cc1)c1ccc2cccnc2c1O (configuration not stated)	x	x	-19%
COc1ccc(NC(=O)c2oc3ccccc3c2NC(=O)C2CC2)c(OC)c1	1%	16%	4.5µM*
CC(NC(=O)C(=O)NCCN1CCN(C(=O)c2ccccc2Br)CC1)c1ccccc1 (configuration not stated)	2%	0%	-2%
CCC(OC(=O)C(NC(=O)c1ccccc1)c1ccccc1)C(=O)Nc1cc(C)on1 (configuration not stated)	22µM*	-17%	13%
COC(=O)C1=C[C@@H](C(=O)OC)[C@@H]2C3=C(C(=O)C2(C)C)[C@H](C)n2c(=O)n(-c4ccccc4)c(=O)n2[C@@H]3C1	x	x	2%
CC(=O)Nc1ccccc1NC(=O)C/C(C)=N/NC(=O)c1cccnc1	0%	4%	83%
COc1ccc(-n2c(Cc3cccn3C)nnc2SCC(=O)Nc2ccccc2)cc1	-1%	6%	-4%
Cc1cc(Cl)c(OCCN2C(=O)NC(C)(C)C2=O)c(Br)c1	0%	-10%	12%
CN(Cc1ccccc1)c1cc2c(c3c1ccn3C)C1CCC2C1 (configuration not stated)	x	x	16µM*
O=C(CSc1nc(-c2ccncc2)nn1CC(=O)N1CCCCC1)NC1CCCC1	11%	-2%	3.8µM*
CCOC(=O)c1ccccc1NC(=O)C1CSC2(C)CCC(=O)N12 (configuration not stated)	1%	-1%	3%
COc1ccc(S(=O)(=O)Oc2ccc3ccccc3c2)cc1	-16%	-21%	1%
CC1(C)CC(NC(=O)COc2ccc3c4c(c(=O)oc3c2)CCCC4)CC(C)(C)N1	2%	14%	4%
SMILES	SARS PLP yeast	NS1 function inh	AMA1-RON2 inh
CCCC(=NC(C)CC)C1=C(O)CC(c2ccccc2)CC1=O (configuration not stated)	-6%	-62%	-26%
CC(OC(=O)c1cnccn1)C(=O)c1ccccc1 (configuration not stated)	-1%	x	0%
COc1ccc(/C=C/C(=O)c2ccccc2O)cc1	3%	-67%	-27%
CN(C(=O)c1ccncc1)C1CCCN(Cc2ccccc2F)C1 (configuration not stated)	-7%	6%	-2%
CCC1C/C(=C\c2cc(OC)c(OC)cc2OC)C(=O)/C(=C/c2cc(OC)c(OC)cc2OC)C1 (configuration not stated)	0%	22%	22µM*
Cc1ccc(/C=N/NC(=O)c2csc3c2CCCC3)cc1	-18%	-12%	-5%
O=C(Nc1ccc(S(=O)(=O)Nc2ncccn2)cc1)C(F)(F)F	5µM*	0%	-6%
O=C(c1ccccc1)c1ccc(N2CCN(C(=O)c3cccc(F)c3F)CC2)c(F)c1	6.3µM*	-5%	0%
COc1ccc(S(=O)(=O)N2CCCCCC2)cc1NC(=O)CN(C)Cc1ccc2c(c1)OCO2	0%	x	32%
C=CCn1c(O)c(N=NC(=S)Nc2ccccc2F)c2ccccc21	-2%	x	-12%
Cc1cc(C)c(C)c(S(=O)(=O)N2CCN(c3ccc(O)cc3)CC2)c1C	0%	x	u
C=CCNc1ccccc1S(=O)(=O)NCc1ccccc1	-7%	x	27%
O=C(N/N=C/c1cn(Cc2cccc(F)c2)c2ccccc12)c1cc(O)cc(O)c1	6%	16%	25µM*
Cc1ccc(C(=O)N/C(=C\c2cccs2)C(=O)NCCc2c[nH]c3ccccc23)cc1	13%	9%	-28%

Screening results deposited in PubChem BioAssay by National Center for Advancing Translational Sciences (NCATS).
